# Source: PubChem
# EP2 antag – human EP2 receptor antagonists, primary screen, TR-FRET cAMP, C6 glioma cells; inhibition, % at 25 µM; C6 glioma cells expressing human EP2; cells stimulated with saturating PGE2; 260,000 tested, 0.52% active;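 active means percent inhibition above 40 after rounding to a whole number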;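 further: rat C6 glioma host cells with rolipram phosphodiesterase inhibitor present; the protocol text gives 20 µM as final concentration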
# Target sequence (P43116 whole entry, looked up): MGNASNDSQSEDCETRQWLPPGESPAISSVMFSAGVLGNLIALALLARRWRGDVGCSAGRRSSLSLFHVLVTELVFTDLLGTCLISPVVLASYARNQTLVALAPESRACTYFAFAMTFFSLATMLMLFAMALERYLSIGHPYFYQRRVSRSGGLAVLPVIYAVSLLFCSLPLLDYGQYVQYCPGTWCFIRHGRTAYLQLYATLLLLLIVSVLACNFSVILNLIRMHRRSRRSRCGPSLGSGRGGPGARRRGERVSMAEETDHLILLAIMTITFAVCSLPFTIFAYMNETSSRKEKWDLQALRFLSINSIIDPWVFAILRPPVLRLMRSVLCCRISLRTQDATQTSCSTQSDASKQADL
# CHT allo act – CHT positive allosteric modulators, primary screen, cell-based, membrane potential dye, choline EC20; 310,000 tested, 0.49% active; B-score at 10 µM; CHT-expressing cells; stronger effect = higher value; LV-AA mutant CHT in HEK293 cells; AID 488977, 2010;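 active means initial fluorescence not abnormally high and integrated response B-score, plate-corrected, over 3 SD above library mean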
# EP2 mod – EP2 receptor modulators, cAMP readout, primary screen, cell-based, HTRF cAMP, PGE2 stimulation; EP2-expressing cells, cAMP HTRF FRET, PGE2 co-stimulation; induction, % at 25 µM; 260,000 tested, 0.83% active; AID 940, 2007;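 active means compounds whose cAMP rise, as percent of the full-agonist control response, exceeds 60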;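 further: rat C6 glioma line stably carrying human EP2 under a CMV promoter; the protocol text gives 20 µM as final concentration; 100% = response of wells given 1 µM PGE2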
# CHT inh – inhibitors of human choline transporter CHT. High affinity choline transporter 1 (Homo sapiens), Q9GZV3. CHT-expressing cells, membrane potential dye, choline response; stronger effect = lower value. B-score at 10 µM. 310,000 tested, 0.86% active;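 active means B-score over 3 SD under the library average, and starting fluorescence ratio not unusually high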;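 further: choline stimulus applied at its EC90 after an EC20 pre-addition; B-score computed on integrated fluorescence ratio after choline addition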
# CHT inh conf – CHT inhibitors, confirmation, cell-based, membrane potential dye, duplicate. shares compounds with CHT inh. 2,400 tested, 70% active. CHT activity remaining % of control (stronger effect = lower value), % at 10 µM. CHT-expressing cells, choline membrane potential dye; LV-to-AA substituted CHT, HEK293 cells;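 active means choline transporter activity left, mean of duplicates at 10 µM, below buffer-only control mean minus 3 SD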;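 further: depolarization triggered by choline at its EC90 following an EC20 pre-addition; 0% = hemicholinium-3 full block and 100% = buffer-only control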
# HEK293 MPD ctr – membrane potential effects in parental HEK293, counter-screen for CHT inhibitor project, cell-based, membrane potential dye. shares compounds with CHT inh. choline response; active = decrease or increase beyond buffer ±3SD. membrane potential ratio readout (active if shifted either direction beyond buffer ±3SD; no single direction) at 10 µM. 2,400 tested, 4% active;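 further: parental cells lack the transporter so any hit is non-specific; ratio is peak minus trough fluorescence over baseline after EC90 choline challenge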
# Starred values were filed as active, the others as inactive; i = inactive; / = not tested or not shown. Only some compounds are listed: those with a hit (about 2.1% of all), similar ones and a draw of the others.
SMILES,EP2 antag,CHT allo act,EP2 mod,CHT inh,CHT inh conf,HEK293 MPD ctr
CCOc1ccc(N=c2oc3c(OC)cccc3cc2C(=O)Nc2nccs2)cc1,16,/,-60,/,/,/
CN1CCN(CCNC(=O)c2ccc3nc(-c4ccc(F)cc4)c(-c4ccc(F)cc4)nc3c2)CC1,/,i,/,-12*,8.4%*,i
Cc1ccc(OC(C)C(=O)Nc2ccc(S(=O)(=O)Nc3nccs3)cc2)cc1 (stereo unspecified),/,i,/,i,/,/
O=C(CCCSc1nc2ccccc2[nH]1)NC1CCCCC1,10,i,-11,i,/,/
C=CCNS(=O)(=O)c1ccc(N2C(=O)c3ccccc3C2=O)cc1,4,i,-18,-6.5*,63%*,i
N#Cc1c(SCC(N)=O)nc(-c2ccccc2)c2c1CCCC2,25,i,25,i,/,/
CC(C)c1ccc(NC(=O)N2CCC(n3nnc4cc(C(F)(F)F)ccc43)CC2)cc1,6,/,29,/,/,/
CCOC(=O)C1=C(CC)OC(N)=C(C#N)C1c1cc(OC)ccc1OC (stereo unspecified),1,i,26,-13*,i,i
CC(C)OC(=O)c1cccc(-c2ccc(C=O)o2)c1,6,i,36,-5.2*,56%*,i
Cc1ccc(NC(=O)CSc2nnc(-c3ccco3)n2C)cc1,8,/,-23,/,/,/
Cc1nc(NC(=O)c2ccccc2Cl)sc1C(=O)N1CCOCC1,8,/,-2,/,/,/
Cn1ncc2c(N3CCC(Cc4ccccc4)CC3)ncnc21,5,i,-26,-6.6*,66%*,i
Cc1ccc2c(COC(=O)c3c(C)noc3C)cc(=O)oc2c1,9,i,-27,-5.9*,i,i
CCN(CC)CCNc1nc(SC)nc2sc3c(c12)CCN(C)C3,/,i,/,i,/,/
O=C(CSc1ccc2nnc(-c3cccc(F)c3)n2n1)NCC1CCCO1 (stereo unspecified),7,i,5,i,/,/
CCOC(=O)c1[nH]c(C)c(C(=O)N2CCc3ccccc32)c1C,12,i,19,-6*,i,2.4*
CCC(=O)Nc1ccccc1C(=O)OCC(=O)Nc1nc2ccccc2s1,9,/,-56,/,/,/
CCC1CCCCN1C(=O)CCSc1nc(-c2ccc3c(c2)OCO3)cc(C(F)(F)F)n1 (stereo unspecified),14,/,-84,/,/,/
COc1ccc(C)cc1Nc1nc(N)c2ccccc2n1,/,i,/,-13*,41%*,i
CN1CCN(S(=O)(=O)c2cccc(C(=O)NC3CCCc4ccccc43)c2)CC1 (stereo unspecified),/,i,3,-5.6*,51%*,i
CCOC(=O)c1c(NC(=O)CSc2ncccn2)sc(C)c1C,10,/,43,/,/,/
O=C(Cc1cccs1)NNC(=S)NCc1ccc(Cl)cc1,6,i,37,i,/,/
CC(C)(C)S(=O)(=O)/C(C#N)=N/Nc1ccc(Cl)cc1,4,i,-47,-5.5*,47%*,i
CC(=O)N1CCCC(c2nc(C)ncc2-c2ccncc2)C1 (stereo unspecified),5,/,-9,/,/,/
Cc1[nH]n(-c2ccccc2)c(=O)c1N=Nc1ccc2c(c1)OCCO2,7,i,25,i,/,/
SMILES,EP2 antag,CHT allo act,EP2 mod,CHT inh,CHT inh conf,HEK293 MPD ctr
CCCCCc1cc(=O)oc2c(C(CCN(CC)CC)c3cc(OC)c(OC)c(OC)c3)c(OC)cc(OC)c12 (stereo unspecified),18,i,-17,-5.8*,51%*,i
COC(=O)c1sc(NC(=O)c2ccccc2OC)c(C#N)c1C,10,/,4,/,/,/
Cc1nc2sc3c(c2c2nnc(SCC(=O)Nc4ccccc4Cl)n12)CCCC3,15,/,-21,/,/,/
Cc1ccc(C(C)C)c(OCCOCCN2CCNCC2)c1,/,i,/,-6.9*,22%*,i
O=C(Nc1nc2c(Br)cccc2s1)C1CC1,/,i,/,-5.7*,i,i
O=C(OCC(=O)N1CCCc2ccccc21)c1cnc(Cl)c(Cl)c1,7,i,13,-5.7*,i,i
CCC(C)(C)NC(=O)c1ccc2c(c1)N(CC(=O)NC(C)(C)C)C(=O)C(C)(C)O2,12,/,2,/,/,/
COc1ccc(-c2nnc(SCC(=O)NCc3ccc4c(c3)OCO4)o2)cc1OC,10,/,-23,/,/,/
CN(C)CCn1c(=O)n(Cc2ccccc2)c(=O)c2c3c(sc21)CCCCC3,/,i,/,i,/,/
Cc1ccc(C(=O)Nc2ccc(N3CCN(C(=O)c4ccco4)CC3)cc2)c(C)c1,7,/,-4,/,/,/
CCOC(=O)C1CCCN(Cc2ccc(-c3ccccc3)cc2)C1 (stereo unspecified),/,i,/,i,/,/
COc1cccc(CC2(CO)CCCN(Cc3ccc(-c4ccco4)cc3)C2)c1 (stereo unspecified),3,i,-36,i,/,/
Cc1ccc(NC(=S)Nc2ccc3nc(-c4ccccn4)c(-c4ccccn4)nc3c2)cc1C,11,i,-40,-5.3*,60%*,i
O=c1c2ccccc2nc(SCc2ccncc2)n1CC1CCCO1 (stereo unspecified),5,i,22,-5*,38%*,i
COc1ccc(C(=O)NCc2cnn(C)c2C)cc1OC1CCN(C(C)C)CC1,/,i,/,-11*,12%*,i
O=C(NCCCN1CCOCC1)c1ccccc1,11,i,19,i,/,/
COc1ccc(C(=O)NCCc2ccc(C)cc2)cc1OC1CCN(C(C)=O)CC1,/,i,/,i,/,/
COc1ccc(OC)c(/C=C2\SC(=S)N(NS(=O)(=O)c3ccccc3)C2=O)c1,/,i,/,-6.3*,57%*,i
C#CCCN1CCN(Cc2cnc(N3CCCCC3)nc2)CC1,10,/,-3,/,/,/
N#Cc1c(NC(=O)c2ccc(Cl)cc2Cl)sc2c1CCC2,6,/,-27,/,/,/
O=C(NNS(=O)(=O)c1ccccc1[N+](=O)[O-])c1cc2ccccc2cc1O,/,i,/,-7.3*,62%*,i
CN1CCN(S(=O)(=O)c2cccc(C(=O)Nc3ccc(Br)cc3Br)c2)CC1,/,i,/,-10*,8.7%*,i
O=C(Cn1nc(-c2cccc3ncccc23)oc1=O)N1CCc2ccccc21,10,/,-17,/,/,/
